# Results from PubChem BioAssay AID1345083 (National Center for Advancing Translational Sciences (NCATS), 2018).
# About 6,200 (6.6%) of roughly 94,000 compounds were called active. Not shown: some 31% with an inconclusive outcome. The list comes from a sample in which actives are over-represented; it also holds similar structures and randomly drawn compounds. Unmarked numbers belong to inactive results. Calls follow the shape of the dose curve; as a rule, active = well fitted inhibition curve with a large enough effect; inconclusive = small, poorly fitted or top-dose-only effect; inactive = flat fitted curve, though single readings scatter.
# Test: Cytotoxic Profiling in HEK 293 Cell Line of Diverse Libraries Using Quantitative High-Throughput Screening; also: nearly all actives have a fitted effect of over 60% in size
# Conditions: HEK 293 viability, ATP luminescence (CellTiter-Glo), 48-72 h; series mostly up to 115 µM; activity change, negative = cytotoxicity: at the top concentration
# Source text: Cell-based phenotypic screening is a commonly used approach to discover biological pathways, novel drug targets, chemical probes and high-quality hit-to-lead molecules. Many hits identified from high-throughput screening campaign are ruled out through a series of follow-up potency, selectivity/specificity, and cytotoxicity assays. Prioritization of molecules with little or no cytotoxicity for a more in-depth downstream evaluation influence the future direction of projects, so cytotoxicity profiling of the screening libraries at early stage is essential for increasing the likelihood of candidate success. In this study, we analyzed results from a cell-based cytotoxicity screening campaign, comprising nearly 10,000 compounds in NCATS annotated libraries, and over 100,000 compounds in a diversity library, evaluated in four normal cell lines (HEK 293, NIH 3T3, CRL-7250 and HaCat) and a cancer cell line (KB 3-1, a HeLa subline) with overall screening outcomes, hit rates, pan-activity and selectivity. For the annotated library, we also examined the primary targets and mechanistic pathways regularly associated with cell death. To our knowledge, this is the first study to use high-throughput screening to profile large libraries for cytotoxicity assessment in both normal and cancer cell lines. In summary, the results generated here constitutes a valuable resource for the scientific community and provides insight on identifying cytotoxic compounds with particular mechanisms of action, and prioritizing compounds with suitable cytotoxicity profile for further evaluation.
# HEK 293 cells were seeded into white 1536-well plates using a Multidrop Combi peristaltic dispenser (ThermoFisher, Waltham, MA) at a density of 250 cells/well in 5 uL of medium respectively. A pintool (Kalypsys) was used to transfer 23 nL of compound solution to the 1536-well assay plates. After 48 or 72 hr incubation at 37 degree Celsius, 5% CO2 and 95% humidity, 2.5 uL of CellTiter-Glo (Promega) was dispensed into each well using a dispenser (Aspect Automation, St. Paul, MN) with solenoid valves (Lee Valves, Westbrook CT). Plates were left at room temperature for 10 min before imaging the ATP-coupled luminescence using a ViewLux microplate imager (PerkinElmer, Waltham, MA).
# % is scaled to controls: 0 for no effect and ±100 for the full control effect; potency is read from the fitted curve at half-maximal effect.
Structure (SMILES),Potency,"activity change, negative = cytotoxicity",outcome
Cc1ccc([C@@H]2CN(C(=O)c3ccco3)[C@@H]3C4CCN(CC4)[C@@H]32)cc1,,-13.1%,
COc1cc2c(cc1Oc1cccc(N(C)C)c1)NC(=O)C21CCN(Cc2ccccn2)CC1,44.7 µM (active),,
COc1cc2c(cc1OCc1ccncc1)NC(=O)C21CCN(c2ncccn2)CC1,100 µM (active),,
CCOc1ccc(C(=O)N2CCC3(CC2)c2nccn2-c2ccccc2CN3C)cc1,,-21.5%,
Cn1cnc(S(=O)(=O)N2[C@H]3CC[C@@H]2c2cnc(-c4ccc(F)cc4)nc2C3)c1,,-5.79%,
CNC(C)c1ccc(Cl)cc1 (centres undefined),,-18.1% [at 230 µM],
CCCS(=O)(=O)NC[C@H]1C[C@@H]2CCN1C[C@@H]2c1cc(C2CCCC2)nn1C,,-26.7% [at 172 µM],
CC(C)C(=O)N1CCC2(CC1)NCc1ccccc1-n1ccnc12,,-12.3%,
O=[S+]1([O-])NC2(CCN(CC3CCOCC3)C2)COc2ccncc21 (centres undefined),,,inactive
O=[S+]1([O-])NCC2(CCN(Cc3cccnc3)C2)Oc2ncccc21 (centres undefined),,,inactive
CCCNC(=O)OC[C@H]1C[C@@H]2CCN1C[C@@H]2c1cc(-c2ccc(OC)c(OC)c2)nn1C,,-12.2%,
Cc1ncc2c(n1)C[C@@H]1CC[C@H]2N1S(=O)(=O)c1ccc(F)cc1,,-9.05%,
Cc1ccc(S(=O)(=O)NC[C@H]2C[C@@H]3CCN2C[C@@H]3CN2CCSCC2)cc1,,0.97% [at 172 µM],
FC(F)(F)CN1C2CCC1CN(c1ccc(C(F)(F)F)nc1)C2,,-14.1%,
O=C(Cc1cccc(F)c1)N1[C@H]2CC[C@@H]1c1cnc(-c3ccccc3)nc1C2,,-17.9%,
O=C(Cc1ccccc1)N1[C@H]2CC[C@@H]1c1cnc(-c3ccc(F)cc3)nc1C2,28.2 µM (active),,
C#C[C@H]1CN2CC[C@H]1C[C@@H]2CNC(=O)C1CC1,,-2.38% [at 230 µM],
COc1cc2c(cc1-c1ccncc1)NC(=O)C21CCN(C(C)=O)CC1,,-19.9% [at 172 µM],
CCS(=O)(=O)N1[C@H]2CC[C@@H]1c1cnc(C)nc1C2,,,inactive
O=C1NC2(Cc3ccccc31)CN(Cc1ccncc1)C2,,,inactive [at 172 µM]
O=[N+]([O-])c1ccc(N2CC3CCC(C2)N3CC(F)(F)F)nc1,,,inactive
CC(C)N1CCN(C(=O)Cc2cccn2-c2ccc(F)cc2)CC1,,-18.2%,
O=C1NC2(Cc3ccccc31)CN(CC1CC1)C2,,,inactive [at 230 µM]
O=C(NC1CCCCC1)N1C[C@@H]2C[C@H](C1)c1c(-c3ccccc3F)ccc(=O)n1C2,,-25.2% [at 172 µM],
FC(F)(F)CN1C2CCC1CN(c1ccc(Cl)nn1)C2,,,inactive
O=C(c1ccncc1)N1C[C@@H]2C[C@H](C1)c1ccc(C3CCCCC3)c(=O)n1C2,,-2.59% [at 172 µM],
Cc1ccccc1OCC(=O)N1CCN(Cc2ccc(=O)n(C)c2)CC1,,-19.9%,

Structure (SMILES),Potency,"activity change, negative = cytotoxicity",outcome
O=C(c1ccc2c(c1)CCO2)N1C[C@@H](c2ccc(F)cc2)[C@@H]2[C@H]1C1CCN2CC1,,,inactive
O=C(c1cocn1)N1C[C@H](c2cccc(F)c2F)[C@@H]2[C@H]1C1CCN2CC1,,,inactive
CC(C)N1CC2CCC(C1)N2C(=O)N1CCCC1,,4.58% [at 172 µM],
COc1cc2c(cc1Oc1ccccc1)NC(=O)C21CCN(c2ccnc(C)n2)CC1,63.1 µM (active),,
C#C[C@H]1CN2CC[C@H]1C[C@@H]2COC(=O)Nc1cc(OC)cc(OC)c1,100 µM (active),,
COc1cc2c(cc1OC1CCCC1)NC(=O)C21CCN(c2nccs2)CC1,89.1 µM (active),,
O=C(O)COCC(=O)N1C[C@@H]2C[C@H](C1)c1c(-c3ccc4ccccc4c3)ccc(=O)n1C2,,-2.71% [at 172 µM],
COC(=O)c1ccc(NC(=O)N2[C@H]3CC[C@@H]2c2cnc(-c4ccc(F)cc4)nc2C3)cc1,44.7 µM (active),,
COc1cccc([C@H]2CN(c3cc(C)nc(N)n3)[C@@H]3C4CCN(CC4)[C@H]23)c1,,-20.8%,
Cc1noc(C)c1C(=O)N1C2CCC1CN(Cc1cccnc1)C2,,-29.8%,
COc1ccc([C@@H]2CN(C(=O)c3c(C)noc3C)[C@@H]3C4CCN(CC4)[C@@H]32)cc1,,-7.87%,
CCCCc1cn(C[C@H]2CC3CCN2C[C@@H]3C(=O)NCc2ccccc2)nn1 (some centres undefined),,-1.65% [at 172 µM],
CCC(CC)c1cc([C@H]2CN3CC[C@H]2C[C@@H]3CNS(=O)(=O)Cc2ccccc2)nc(-c2ccncc2)n1,31.6 µM (active),,
O=C1CC2CCN(Cc3cccnc3)CC2CCN1 (centres undefined),,,inactive [at 172 µM]
COc1cc2c(cc1OCc1ccncc1)NC(=O)C21CCN(c2ncc(F)cn2)CC1,50.1 µM (active),,
COc1ccc(-c2cn(C[C@H]3C[C@@H]4CCN3C[C@@H]4C(=O)NCc3ccccc3)nn2)cc1,,-21% [at 172 µM],
Cc1ccc(S(=O)(=O)NC[C@H]2C[C@@H]3CCN2C[C@@H]3CN2CCN(c3ncccn3)CC2)cc1,,-6.41%,
CCCS(=O)(=O)N1C[C@@H]2C[C@H](C1)c1ccc(-c3ccccc3C)c(=O)n1C2,,,inactive [at 172 µM]
Cc1nc(C)c(C(=O)N2[C@H]3CC[C@@H]2c2cnc(-c4ccccc4)nc2C3)s1,39.8 µM (active),,
Cc1cccc(CC(=O)N2[C@H]3CC[C@@H]2c2cnc(C)nc2C3)c1,,,inactive
Cc1ccc2c(n1)N(C)[C@H](CO)CCN(C1CCCC1)C2,,-1.63% [at 230 µM],
C=CCOc1c(Cl)cc(CNC(C)Cn2cccn2)cc1OC (centres undefined),,-12.6%,
COc1cc2c(cc1OCc1ccccc1)NC(=O)C21CCN(C(=O)C(C)C)CC1,89.1 µM (active),,
CC1=NOC2(CCN(Cc3cncs3)C2)C1 (centres undefined),,,inactive [at 172 µM]
CC(=O)N1CC2(CCN(Cc3cccnc3)C2)Cc2ccccc21 (centres undefined),,-16.8%,
Cc1ncc2c(n1)C[C@@H]1CC[C@H]2N1C(=O)c1ccccn1,,-3.35%,
CCC(CC)c1cc([C@H]2CN3CC[C@H]2C[C@@H]3CNC(=O)NCc2ccccc2)nc(-c2ccncc2)n1,28.2 µM (active),,
